Sampled rows, rich in hits. Any-hit rate of the full collection: about 19%.
TGFb SMAD3 inh: blocks TGF-b signaling; AID 588855; HepG2 CAGA-GFP TGF-b/SMAD3 reporter, GFP fluorescence, 18 h; TGF-beta stimulated, 500 pg/mL final; Potency, µM (top dose mostly 46.1 µM), without a hit: at the top dose activity, negative = inhibition, hits mostly inhibitors; 410,000 compounds, 1.2% hits; note: potency is the fitted concentration of half-maximal effect; % is set by controls: 0 for no effect and ±100 for the full control effect; nearly all actives have a fitted effect of over 65% in size
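HEPG2 CAGA-GFP cells (1000/well, DMEM with 1% FBS) were pre-incubated 2 h at 37 degrees C, given compound by pin tool, then stimulated with TGF-beta at 500 pg/mL final for 18 h before per-cell GFP fluorescence imaging.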
TDP1 cell noCPT: qHTS for Inhibitors of human tyrosyl-DNA phosphodiesterase 1 (TDP1): qHTS in cells in absence of CPT. Potency, µM (highest dose often 46.2 µM), inactives show at the top dose activity change, negative = growth inhibition, usual class: inhibitors. AID 686978, 2013. DT40 Tdp1-/- hTDP1 cells, no CPT, ATP luminescence, 48 h. 420,000 compounds, 15% hits; note: potency is the fitted concentration of half-maximal effect; % is set by controls: 0 for no effect and ±100 for the full control effect; nearly all actives have a fitted effect of over 55% in size
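Camptothecin absent (DMSO only). Human TDP1-complemented DT40 knockout cells, 400 cells/well, 37 °C for minimum 48 hr; ATP measured via CellTiter-Glo, 30 min dark incubation, luminescence.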
TDP1 cell CPT: growth inhibition of DT40 Tdp1-/-;hTDP1 cells with camptothecin (screen for TDP1 inhibitors); AID 686979; 420,000 compounds, 12% hits; Potency, µM (series often up to 46.2 µM), for inactives: at the top dose activity change, negative = growth inhibition, usual class: inhibitors; chicken DT40 Tdp1-/-;hTDP1 cells + 20 nM CPT, ATP luminescence, 48 h; note: potency is the fitted concentration of half-maximal effect; % is set by controls: 0 for no effect and ±100 for the full control effect; nearly all actives have a fitted effect of over 55% in size
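Cell growth measured by CellTiter-Glo luminescence after a minimum 48 h, 37 C compound exposure with 20 nM CPT in Tdp1-knockout DT40 cells stably expressing hTDP1, seeded 400/well; qHTS titration format.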
IL1B secr inh: inhibitors of inflammasome signaling (IL-1 beta secretion) | THP-1 LPS/ATP IL-1B secretion, AlphaLISA, 16 h; stronger effect = lower value | activity change, % at 57.5 µM | 360,000 compounds, 4.7% hits | AID 743279; in the data active = activity change below about -50%; inconclusive = mostly about -30% to -49%; note: % is set by controls: 0 for no effect and ±100 for the full control effect
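Secreted IL-1B measured by AlphaLISA bead assay after 16 h compound exposure of THP-1 cells; compounds (final up to 57.5 uM) added 1 h before LPS (250 ng/mL) and ATP (1.25 mM) stimulation; lower signal means less secretion.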
S-ASM inh: inhibitors of human secretory acid sphingomyelinase | placental ASM, HMU-PC fluorogenic substrate, 60 min | P17405 | 340,000 compounds, 0.006% hits | AID 504937 | Potency, µM (series often up to 57.5 µM), for the others: at the highest dose activity change, negative = inhibition, usual class: inhibitors; note: potency is the fitted concentration of half-maximal effect
Target sequence (P17405 47-631 limits assumed): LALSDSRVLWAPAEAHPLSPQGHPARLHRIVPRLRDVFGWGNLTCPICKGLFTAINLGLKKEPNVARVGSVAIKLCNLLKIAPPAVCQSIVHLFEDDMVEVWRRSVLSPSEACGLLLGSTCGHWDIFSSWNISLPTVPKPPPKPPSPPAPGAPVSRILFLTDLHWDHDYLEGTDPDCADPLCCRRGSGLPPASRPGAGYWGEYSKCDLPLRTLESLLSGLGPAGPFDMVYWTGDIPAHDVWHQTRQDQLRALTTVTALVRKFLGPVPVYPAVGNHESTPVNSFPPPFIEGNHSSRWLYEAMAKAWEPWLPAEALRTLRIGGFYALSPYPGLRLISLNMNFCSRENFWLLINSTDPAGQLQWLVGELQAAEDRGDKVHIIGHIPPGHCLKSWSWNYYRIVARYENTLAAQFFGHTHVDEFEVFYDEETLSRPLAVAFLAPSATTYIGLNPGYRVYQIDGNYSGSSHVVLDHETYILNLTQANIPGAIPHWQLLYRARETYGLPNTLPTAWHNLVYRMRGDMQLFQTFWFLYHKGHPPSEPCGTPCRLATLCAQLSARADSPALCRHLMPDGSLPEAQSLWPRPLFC
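qHTS format. ASM enzyme prepared from human placenta hydrolyses the fluorogenic substrate HMU-PC0 (9 uM final) over 60 min at 37 °C after a 10 min compound preincubation.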
HepG2 tox: HepG2 cytotoxicity, counter-screen for TGF-b inhibitors. HepG2 CAGA-GFP viability, ATP luminescence, 18 h. Potency, µM (doses to about 46.1 µM), for inactives: at the highest dose activity change, negative = cytotoxicity, actives largely listed as cytotoxic. 410,000 compounds, 0.76% hits; note: potency is the fitted concentration of half-maximal effect
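HepG2 CAGA-GFP cells (1000/well, DMEM with 1% FBS) received compound, then TGF-beta at 500 pg/mL final, and were incubated 18 hours at 37 degrees C. Viability was read by CellTiter-Glo luminescence. Media-only wells were set as complete cell-killing and DMSO as no toxicity.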
Active calls of the source: *; i = inactive; ? = inconclusive; . = no result given; [ ] = remark or other dose. Unless noted, calls come from the whole dose curve; as a rule, active = well fitted curve in the direction sought with a large enough effect; inconclusive = small, poorly fitted or top-dose-only effect, or another doubt; inactive = no such curve, though single readings can be large; an effect the other way counts as inactive or inconclusive.

SMILES	TGFb SMAD3 inh	TDP1 cell noCPT	TDP1 cell CPT	IL1B secr inh	S-ASM inh	HepG2 tox
CCOc1ccccc1NC(=O)C(NCCc1ccc(OC)cc1)c1ccccc1 (stereo not given)	-18.1%	?	23.1µM*	-6.8	7.1%	-30.0%
CC1Cc2ccccc2N1C(=O)COC(=O)c1ccc([N+](=O)[O-])o1 (stereo not given)	?	-14.6%	?	-9.0	0.1%	-11.9%
Cc1ccc(-c2cc3c(nn2)-c2ccccc2C3=O)cc1	?	23.1µM*	16.4µM*	3.0	-1.4%	-38.9%
COc1ccc(CNC(=O)Cn2cnc3c(OCc4ccccc4)ncnc32)cc1	-0.8%	?	-19.6%	43.6	-6.2%	3.9%
CC(=O)c1cn(CC(=O)NCc2ccc3c(c2)OCO3)c2ccccc12	-19.3%	13µM*	13µM*	13.8	-1.3%	-12.6%
CCOC(=O)c1ccc(S(=O)(=O)N2CCN(CC(O)COc3cccc(C(C)=O)c3)CC2)cc1 (stereo not given)	0.0%	-5.5%	-10.0%	-77.6*	-6.7%	-2.7%
Cc1ccc(C)c(CN2C(=O)c3ccccc3S(=O)c3ccc(C(=O)N(C)Cc4ccccc4)cc32)c1 (stereo not given)	?	?	18.4µM*	.	.	-31.6%
Fc1ccc(CNc2ccn3nc(-c4ccccc4)cc3n2)cc1	1.4%	?	?	11.7	.	-6.8%
COc1ccc(C2/C=C\CN(S(=O)(=O)c3ccc(C)cc3)CC(=O)N2Cc2ccc(F)cc2)cc1 (stereo not given)	-23.2%	18.4µM*	?	8.3	-5.4%	-16.6%
COc1ccc(C)cc1NC(=O)COC(=O)c1ccc(OCc2ccc(Cl)cc2Cl)c(OC)c1	-3.7%	16.4µM*	18.4µM*	0.5	-1.1%	0.8%
CC1CCN(C(=O)CSc2nc(N)c3c4c(sc3n2)CN(C)CC4)CC1	0.0%	20.6µM*	?	-7.0	62.9%	1.5%
CNc1cc(-n2nc(C)cc2-c2ccccc2)ncn1	-8.5%	0.6%	-17.6%	15.8	0.1%	-13.5%
CN=c1scc(-c2cccs2)n1/N=C/c1ccc(O)c(O)c1O	-24.7%	5.8µM*	11.6µM*	-1.6	-9.2%	-23.3%
Cc1cccc(CC(=O)NC2CC(=O)N(c3ccccc3)C2)c1 (stereo not given)	-9.8%	0.1%	3.9%	.	.	4.1%
O=C(Nc1cc(S(=O)(=O)Nc2ccc(Cl)cc2)ccc1N1CCCCC1)c1ccc(F)cc1	?	18.4µM*	20.6µM*	-66.2*	-10.0%	-69.4%
CCOC(=O)c1c(NC(=O)C2CC(Cl)=CCC2C(=O)O)sc2c1CCCCC2 (stereo not given)	?	5.7%	-0.9%	-12.4	-7.8%	-8.5%
CCc1sc(-c2cc3ccc(O)cc3oc2=O)nc1-c1ccc(C)cc1	72.2%	-24.8%	?	.	.	0.7%
CCOC(=O)c1nc(Nc2ccc(N3CCOCC3)cc2)c2ccccc2n1	2.5%	?	?	-84.3*	-3.8%	-19.9%
Cc1ccc(-c2ccc(/C=N/NC(N)=S)o2)cc1	?	4.11µM*	2.91µM*	45.2	41.0%	-18.3%
Cc1ccc(-n2cnc(N)c2C(=O)c2cccc([N+](=O)[O-])c2)cc1	14.6%	29.1µM*	?	.	2.4%	-2.6%
CCC(=O)Nc1ccc2nc(SCC(=O)N3CCOCC3)sc2c1	23.4%	-7.3%	1.4%	0.0	12.6%	-5.3%
O=c1[nH]nc(-c2ccc(F)cc2)cc1Cc1ccc(F)cc1	14.5%	-17.9%	?	67.2	-7.9%	5.3%
O=C(NNC(=S)NC(=O)c1sc2ccccc2c1Cl)c1ccc(Cl)cc1	0.0%	?	18.4µM*	31.4	-1.4%	-36.9%
COc1cccc(C(=O)NCC2Cc3cccc(-c4nc(C)cnc4C)c3O2)c1OC (stereo not given)	.	?	17.1%[9.04 µM]	.	.	.
O=C(CS(=O)(=O)c1ccc(F)cc1)NCCS(=O)(=O)c1ccccc1	1.7%	-16.1%	3.2%	-5.8	4.5%	-0.9%
SMILES	TGFb SMAD3 inh	TDP1 cell noCPT	TDP1 cell CPT	IL1B secr inh	S-ASM inh	HepG2 tox
CCOc1ccc(/C=N/n2cc(-c3ccccc3)[nH]c2=S)cc1	?	5.17µM*	2.59µM*	-14.7	-7.3%	14.1%
COc1cc2c(cc1OC)C(C)N(C(=O)c1sccc1C)CC2 (stereo not given)	-6.9%	-16.2%	?	?	1.7%	-6.7%
COc1ccc(C2/C=C\CN(S(=O)(=O)c3ccc(C)cc3)C(C)C(=O)N2Cc2ccc(F)cc2)cc1 (stereo not given)	-25.8%	.	.	.	.	-7.7%
Cc1ccc(C)c(N2CCN(C(=O)CCCn3ncn4c(cc5occc54)c3=O)CC2)c1	?	?	?	?	-5.6%	-10.9%
CC(C)OCCCn1c(=O)c2ccccc2n2c(-c3ccccc3F)nnc12	-0.4%	?	-25.8%	.	.	-7.5%
COc1cc(/C=C/C(=O)N2CCN(CC(O)COc3ccccc3)CC2)cc(OC)c1OC (stereo not given)	4.3%	20.6µM*	?	-5.8	2.0%	-12.4%
CC(=O)OC1CC[C@]2(C)C(=CCC3C4CCC(C(C)CCCC(C)C)[C@]4(C)CCC32)C1 (stereo not given in full)	.	21.4%	-6.2%	.	.	.
O=c1cc(-c2ccc(O)c(O)c2)oc2c1ccc1ccccc12	?	25.9µM*	16.4µM*	-0.3	-17.8%	-41.8%
Cc1c(OCC(=O)NCc2cccnc2)ccc2c3c(c(=O)oc12)CCCC3	15.8%	5.8%	4.3%	-27.5	-1.6%	7.8%
CC(Oc1cccc(Cl)c1)C(=O)Nc1cc(S(=O)(=O)N2CCOCC2)ccc1N1CCCCC1 (stereo not given)	?	20.6µM*	?	25.3	-9.6%	6.1%
Cc1ccc(NC(=O)Cn2c(O)c(N=NC(N)=O)c3ccccc32)cc1	-2.3%	?	?	-2.1	-9.4%	7.2%
CCc1nonc1NC(=O)c1oc2ccc(F)cc2c1C	7.5%	-15.4%	1.4%	-4.5	1.2%	12.9%
CCOC(=O)CSc1nc2ccc(NC(=O)c3ccccc3F)cc2s1	27.3%	-8.7%	-20.6%	.	.	1.4%
O=C(NC1CCSc2ccccc21)c1cccc(Cl)c1 (stereo not given)	-22.0%	-11.3%	-19.8%	40.1	-2.9%	-5.0%
CCN(CC)C1CCN(C(=O)c2cnn(-c3nccc(-c4ccco4)n3)c2C(C)C)C1 (stereo not given)	.	0.9%	-1.1%[9.04 µM]	.	.	.
O=C(Nc1cc(Cl)cc(Cl)c1)c1ccc(F)c(S(=O)(=O)N2CCc3ccccc32)c1	3.98µM*	9.2µM*	5.8µM*	.	.	-75.6%
COc1cccc2sc(N(CCN(C)C)C(=O)/C=C/c3cccs3)nc12	?	20.6µM*	?	-6.4	-1.6%	-111.7%

Source: PubChem BioAssay
